Data: PubChem BioAssay (NCI)
About 83,000 compounds went through this panel and 20% of them were active in at least one assay; those are over-represented in the sample as a whole.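 A percent growth of 40 corresponds to 60% growth inhibition; 0 means no net growth; -100 means all cells died. Active threshold: below 10.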 Values without a mark were called inactive. The source made the active and inactive calls.

test system: HOP-92 NSCLC; experiment: NCI-60 one-dose screen, 48 h (100 = growth as untreated, 0 = no growth, -100 = all killed); conditions: 10 µM unless noted

| Structure (SMILES) | growth |
| --- | --- |
| COC(=O)[C@@H](Cc1c[nH]c2ccccc12)NC(=O)/C=C/c1ccccc1 | 54.6% |
| NNc1ccc(S(N)(=O)=O)cc1 | 85.3% |
| COc1ccc(-c2ccc(-c3ccc(C(=N)N)s3)s2)cc1 | -64.2% (active) |
| O=P(O)(O)C(O)(Cc1cccnc1)P(=O)(O)O | 114% |
| O=C1OC(/C=C/c2ccccc2)=NC/1=C/c1ccccc1[N+](=O)[O-] | 81.2% |
| N/C(=N\O)c1ncc(-c2ccc(C(F)(F)F)cc2)c(NC2CCCCCC2)n1 | -89.5% [100 µM] (active) |
| Cc1cc(Nc2c3ccccc3nc3ccccc23)ccc1NS(C)(=O)=O | -5.41% (active) |
| COC(=O)[C@H](Cc1cn(C)cn1)NC(=O)[C@H](CC(C)C)NC(=O)Nc1cc(C(F)(F)F)cc(C(F)(F)F)c1 | -98.2% [100 µM] (active) |
| N=C(N)c1ccc(-c2ccc(-c3cccs3)s2)cc1F | -62% (active) |
| CCCCCCCCCCCCCC | 91.3% |
| Cc1nn(-c2ccccc2)c2nc3c(nc12)C1=NCCN1C(c1ccc(Cl)cc1)N3 (stereo unspecified) | 30.2% |
| COc1cc(OC)c(C(=O)/C=C/c2cccc(OC(C)=O)c2)cc1CC=C(C)C | 56.5% |
| C[N+](C)(C)CCCCCCCCCC[N+](C)(C)C | 103% |
| Cc1cc2nc(CN)[nH]c2cc1C | 84% |
| CC(=O)C1CCC2C3CC(C)=C4CC(O)CCC4(C)C3CCC12C (stereo unspecified) | 102% |
| N=C(N)c1ccc(-c2ccc(-c3ccco3)o2)cc1F | -20% (active) |
